From PubChem BioAssay
Rows were chosen to be rich in hits. Some 0.88% of all compounds tested hit in one or more screens of this group.
RECQ1 inh = qHTS Assay for Inhibitors of RecQ-Like Dna Helicase 1 (RECQ1); ATP-dependent DNA helicase Q1 (Homo sapiens), P46063; RECQ1 DNA unwinding, red fluorescence kinetic read; Potency, µM (top dose mostly 57.3 µM), inactives show at the highest dose activity, negative = inhibition, most hits filed as inhibitors; 240,000 tested, 0.54% active; AID 2549, 2010;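 note: plate controls were vehicle for no effect and no enzyme for full effect; nearly all actives have a fitted effect of over 30% in size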
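RECQ1T1 50 nM; forked duplex (20 bp + 30-nt ss tails) 200 nM, ATP 2 mM final; pH 8.0, 2 mM MgCl2, 2.5 ug/ml poly(dI-dC); 15 min compound preincubation; discontinuous kinetic read over 2 h at RT.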
APEX1 inh = qHTS Assay for Inhibitors of the Human Apurinic/apyrimidinic Endonuclease 1 (APE1) | Potency, µM (doses to about 65.8 µM), for inactives: at the highest dose activity change, negative = inhibition, most hits filed as inhibitors | AID 2517, 2012 | 350,000 tested, 0.35% active | recombinant APE1, TAMRA/BHQ-2 abasic DNA cleavage fluorescence;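 note: plate controls were vehicle for no effect and reference inhibitor for full effect; nearly all actives have a fitted effect of over 55% in size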
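APE1 at 0.75 nM preincubated 15 min at room temperature with compound. Reaction then started with 50 nM double-stranded THF-abasic substrate labelled with TAMRA/BHQ-2, and 525/598 nm fluorescence read kinetically. Activity taken as third-minus-first read difference, normalized to DMSO and NSC13755 controls.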
BLM helicase inh = qHTS Assay for Inhibitors of Bloom's syndrome helicase (BLM); Potency, µM (titrated, usually from 56.1 µM), for the others: at the top dose activity change, negative = inhibition, hits mostly inhibitors; RecQ-like DNA helicase BLM (Homo sapiens), P54132; 350,000 tested, 0.2% active; recombinant BLM DNA unwinding, fluorescence dequenching;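 note: plate controls were vehicle for no effect and no enzyme for full effect; nearly all actives have a fitted effect of over 35% in size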
WRN inhibitor = qHTS for Inhibitors of WRN Helicase; Potency, µM (doses to about 114 µM), for inactives: top-dose activity change, negative = inhibition, most hits filed as inhibitors; AID 651768, 2012; WRN helicase unwinding, fluorescent forked duplex, kinetic; 360,000 tested, 0.46% active; Bifunctional 3'-5' exonuclease/ATP-dependent helicase WRN (Homo sapiens), Q14191; note: % is set by controls: 0 for no effect and ±100 for the full control effect; nearly all actives have a fitted effect of over 55% in size
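WRN at 20 nM final was preincubated with compound for 15 min at room temperature; reaction started with 100 nM forked duplex oligonucleotide carrying fluorophore and quencher plus 2 mM ATP (final). Unwinding followed kinetically by red fluorescence (ex 525/em 598 nm).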
ERG-DNA inh = qHTS for Small Molecule Inhibitors of the ERG Ets/DNA interaction; Potency, µM (top dose mostly 76.9 µM), inactives show at the highest dose FP activity, negative = inhibition, most hits filed as inhibitors; Transcriptional regulator ERG (Homo sapiens), P11308; fluorescence polarization, His-ERG Ets domain / labelled DNA; 370,000 tested, 0.028% active; active = well fitted inhibition curve with a large enough effect in the polarisation, with a control signal flat; inconclusive = small, poorly fitted or top-dose-only effect, or effect the other way, or a change in a side signal; inactive = no such curve, though single readings can be large or run the other way; the % refers to the polarisation;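 note: polarization taken with two DNA probes labelled with fluorescein and Texas red; % of control where 0% means no effect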
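His-tagged ERG Ets domain (1 uM in the protein solution; 300mM KCl, 50mM Tris-HCl, 1mM EDTA, 1mM DTT, pH 7.5) received compound, then a probe mix of 5 nM fluorescein-DNA and 100nM Texas-615-DNA. Fluorescence polarization was read for both dyes.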
KAT2A inh = qHTS Assay for Inhibitors of GCN5L2; 390,000 tested, 0.21% active; GCN5L2 HAT assay, ThioGlo1 CoA-SH fluorescence; Potency, µM (series often up to 58.9 µM), for inactives: at the highest dose activity change, negative = inhibition, hits mostly inhibitors; AID 504327, 2011; note: % is set by controls: 0 for no effect and ±100 for the full control effect
Target sequence (Q92830 whole entry, looked up): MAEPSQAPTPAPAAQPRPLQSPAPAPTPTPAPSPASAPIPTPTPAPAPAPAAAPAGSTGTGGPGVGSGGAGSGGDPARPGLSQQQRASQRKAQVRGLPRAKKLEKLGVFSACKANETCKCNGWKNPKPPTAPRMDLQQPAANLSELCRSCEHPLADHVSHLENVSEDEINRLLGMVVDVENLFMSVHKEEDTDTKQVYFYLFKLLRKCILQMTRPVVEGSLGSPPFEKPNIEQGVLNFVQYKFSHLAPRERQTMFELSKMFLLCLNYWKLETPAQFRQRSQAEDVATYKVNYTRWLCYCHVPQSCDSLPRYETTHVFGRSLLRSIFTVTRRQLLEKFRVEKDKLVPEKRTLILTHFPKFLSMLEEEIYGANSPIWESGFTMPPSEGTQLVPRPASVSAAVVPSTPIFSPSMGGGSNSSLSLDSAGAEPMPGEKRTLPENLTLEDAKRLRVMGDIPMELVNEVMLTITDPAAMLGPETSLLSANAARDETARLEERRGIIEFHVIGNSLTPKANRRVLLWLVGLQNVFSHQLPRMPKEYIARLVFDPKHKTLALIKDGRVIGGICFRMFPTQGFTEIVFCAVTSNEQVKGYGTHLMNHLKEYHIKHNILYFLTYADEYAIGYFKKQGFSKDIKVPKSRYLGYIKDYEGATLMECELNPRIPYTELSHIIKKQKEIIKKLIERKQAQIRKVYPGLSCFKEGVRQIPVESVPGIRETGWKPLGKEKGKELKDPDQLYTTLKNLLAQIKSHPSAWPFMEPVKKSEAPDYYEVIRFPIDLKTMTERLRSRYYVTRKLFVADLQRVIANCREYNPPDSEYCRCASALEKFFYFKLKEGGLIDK
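Titration-based screen in which CoA formation is detected via maleimide probe ThioGlo1 (50uM) turning fluorescent on thiol reaction; substrates H3(1-25) 75uM and acetyl-CoA 70uM, GCN5L2 20nM, 20 min incubation at room temperature.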
* hit, by the source's call; ? = inconclusive; · = no result given; ! = not active in a repeat; [ ] = remark or other dose. Unless noted, calls come from the whole dose curve; as a rule, active = well fitted curve in the direction sought with a large enough effect; inconclusive = small, poorly fitted or top-dose-only effect, or another doubt; inactive = no such curve, though single readings can be large; an effect the other way counts as inactive or inconclusive. Potency is the fitted concentration of half-maximal effect.

SMILES	RECQ1 inh	APEX1 inh	BLM helicase inh	WRN inhibitor	ERG-DNA inh	KAT2A inh
Cc1ccc(C)n1-c1cccc(C(=O)O)c1	?	1.8µM*	?	·	·	?
Cc1cc(N)n(-c2ccc(C)c(C)c2)n1	-6%	?	-4%	-4%	1%	-3%
O=C(Nc1cccc(Cl)c1)c1cc(N=Nc2ccc([N+](=O)[O-])cc2Cl)ccc1O	-5%	-3%	18µM*	-35%	-6%	-16%
CCCn1c(C)nc2c(N3CCC(N(C)C)C3)nc(C)nc21 (centres undefined)	-6%	-1%	4%	·	·	·
COc1cc(OC)c(-c2c3cc(O)c(=O)cc-3oc3cc(O)c(O)cc23)cc1OC	10µM*	25µM*	-27%	2.4µM*	-158%	4%
COc1cc(/C=C2\SC(=S)N(NS(=O)(=O)c3ccc(C)cc3)C2=O)ccc1O	22µM*	-11%	-17%	45µM*	162%	-1%
COc1ccc(C(C)=O)cc1Cn1c(C)c(C(=O)NCc2ccc(C(F)(F)F)cc2)sc1=O	·	·	·	5%[57.1 µM]	·	·
COc1ccccc1NC(=O)/C=C\c1ccco1	·	-6%	-7%	-11%	12%	1%
CC1(C)S[C@H]2[C@@H](NC(=O)C(N)c3ccccc3)C(=O)N2[C@H]1C(=O)O (some centres undefined)	?	20µM*	-1%	·	·	·
CO[C@H](C(=O)[C@@H](O)[C@@H](C)O)C1Cc2cc3cc(O[C@H]4C[C@@H](O[C@H]5C[C@@H](O)[C@H](O)[C@@H](C)O5)[C@@H](O)[C@@H](C)O4)c(C)c(O)c3c(O)c2C(=O)[C@H]1O[C@H]1C[C@@H](O[C@H]2C[C@@H](O[C@H]3C[C@](C)(O)[C@H](O)[C@@H](C)O3)[C@H](O)[C@@H](C)O2)[C@H](O)[C@@H](C)O1 (some centres undefined)	·	·	-6%	·	·	8%
COc1ccc(-c2cn3cccnc3n2)cc1NC(=O)c1cc(C)cc(C)c1	·	·	-7%	·	1%	-1%
O=C(O)c1ccc(Cl)c2c1C1C=CCC1C(c1ccccn1)N2 (centres undefined)	-9%	25µM*	2%	·	·	?
CCCCN(C(C)=O)c1c(CC)nc2ccc(C(=O)NCCCN(C)C)cn12	·	·	·	-3%	·	·
NC(=O)c1ccc(NCCc2cccs2)cc1	·	·	·	-4%	·	·
CCOc1ccccc1/C=C(/NC(=O)c1ccccc1)C(=O)NCC(=O)O	11%	5%	1%	2%	-3%	-2%
CNC(=O)c1nc(C)n(-c2ccc(Cl)cc2Cl)n1	-3%	-4%	1%	79µM*	1%	2%
CNc1cc(OC)c(C(=O)N[C@H]2CCN(Cc3ccccc3)[C@H]2C)cc1Cl	·	-5%	·	·	·	·
CC(C)CN(CC(C)C)c1nc(N)c(C#N)c(CC#N)c1C#N	28µM*	12%	-8%	-19%	16%	0%
CCOc1cc(/C=C2\SC(=S)N(NC(=O)c3cccnc3)C2=O)ccc1O	18µM*	?	-7%	56µM*	159%	-11%
Cc1ccc2c(c1)C1C=CCC1C(C(=O)NCCCN1CCOCC1)N2 (centres undefined)	·	·	·	-1%	5%	·
CC[N+]1(C)CCC(O)(c2ccc(OC)cc2)C(C(=O)c2ccc(OC)cc2)C1 (centres undefined)	·	·	·	10µM*	·	·
COC(=O)/C(C#N)=C/c1ccc(-c2ccc(S(N)(=O)=O)cc2)o1	3.2µM*	-4%	1%	-20%	9%	14%
C#CCCCO/N=C1/C[C@@H](O)[C@@H](O)[C@@H]2[C@@H]3C(=O)N(CCC(=O)OCC)C(=O)[C@H]3CC[C@@H]12	11%[11.5 µM]	25%[12.4 µM]	5%[12.4 µM]	·	·	·
O=C(Nc1cccc2nsnc12)c1ccc(-c2cccc(Cl)c2)o1	-1%	0%	-18%	-36%	19%	-14%
